CYP2C19 inhib – human CYP2C19 inhibition | CYP2C19 Supersomes, luciferin-H EGE luminescence, 30 min | inhibition, % at 5 µM | 96,000 compounds, 21% hits | AID 778;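 active means CYP2C19 inhibition above a set limit at 5 µM in the primary screen, cut at about 50% in these data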
CYP2C9 inhib – inhibitors of human CYP2C9. P11712. CYP2C9 Supersomes, luciferin-H conversion, luminescence. inhibition, % at 5 µM. 96,000 compounds, 20% hits. AID 777;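 active means blocking of liver enzyme CYP2C9 beyond about 50% at 5 µM, limit read from the data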
Target sequence (P11712 whole entry, looked up): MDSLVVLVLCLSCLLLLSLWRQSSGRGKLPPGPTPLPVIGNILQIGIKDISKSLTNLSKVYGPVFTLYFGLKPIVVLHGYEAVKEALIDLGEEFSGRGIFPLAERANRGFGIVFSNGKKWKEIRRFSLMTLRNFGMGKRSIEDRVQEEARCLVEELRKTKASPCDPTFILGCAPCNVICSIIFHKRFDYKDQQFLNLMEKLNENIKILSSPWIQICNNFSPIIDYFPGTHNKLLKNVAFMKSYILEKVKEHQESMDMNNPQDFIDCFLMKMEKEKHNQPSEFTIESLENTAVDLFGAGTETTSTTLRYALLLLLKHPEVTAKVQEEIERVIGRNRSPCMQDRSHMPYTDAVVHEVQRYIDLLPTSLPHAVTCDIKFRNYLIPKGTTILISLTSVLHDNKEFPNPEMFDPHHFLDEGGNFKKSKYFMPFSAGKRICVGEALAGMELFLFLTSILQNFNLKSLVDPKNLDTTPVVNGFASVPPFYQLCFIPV
CYP2C19 act – activators of human cytochrome P450 2C19; 96,000 tested, under 10 active; recombinant CYP2C19, luciferin-H EGE luminescence; hits give high values; 0 = fully inhibited enzyme, 1 = untreated enzyme; P33261; activation factor at 5 µM;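 active means activation factor of at least 2 at 5 µM in the primary screen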
CYP2C9 activ – increases human cytochrome P450 2C9 activity | recombinant CYP2C9, luciferin-H conversion, luminescence; hits give high values; factor 1 = untreated enzyme, 0 = blocked | P11712 | 96,000 compounds, 1.4% hits | activation factor at 5 µM;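 active means activation factor of 2 or more for CYP2C9 at a 5 µM dose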
MRP1 act – activators of MRP-1; AID 799; 140,000 compounds, 0.61% hits; viability increase, % at 10 µM; H69AR cells + doxorubicin, viability rescue, CellTiter-Glo;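 active means viability gain under doxorubicin at or above a set limit, the compound median plus 3 SD, cut at about 4.7% in these data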;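 further: MRP-1 overexpressing cells given doxorubicin 25 µM after compound pretreatment; 18-22 h compound pretreatment then 72 h with doxorubicin before readout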
MRP resist rev – reverses drug resistance mediated by MRP. H69AR cells + 2 uM doxorubicin, CellTiter-Glo, 72 h. differential viability (reversal), % at 10 µM. 85,000 compounds, 0.04% hits. AID 602;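 active means viability drop by adding the cancer drug above about 55%, with treated viability meeting a 40% cutoff, limit read from the data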;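 further: larger differential means the compound sensitizes cells more to doxorubicin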
A number is an active result; - = inactive; . = not tested or not shown. In the library only some 21% were active in any assay of this set; here they are far more common.

SMILES | CYP2C19 inhib | CYP2C9 inhib | CYP2C19 act | CYP2C9 activ | MRP1 act | MRP resist rev
CCN1CCN(Cc2ccc(NC(=O)Nc3ccccc3OC)cc2)CC1 | - | - | - | - | - | -
CCCNC(=O)c1ccccc1NC(=O)CN(c1ccccc1OCC)S(C)(=O)=O | - | 58 | - | - | - | -
O=C(CSc1n[nH]c(-c2ccncc2)n1)Nc1ccccn1 | 50 | 77 | - | - | - | -
CO/N=C/c1ccc(Sc2ccc(C)cc2)c([N+](=O)[O-])c1 | - | - | - | - | - | -
CC(=O)c1c[nH]c(C(=O)NCC2CCCO2)c1 (stereo not given) | 69 | - | - | - | - | .
O=S(=O)(Cc1ccccc1Cl)N1CCCCC1 | 60 | - | - | - | - | -
COc1ccc(S(=O)(=O)Nc2cccc(C)n2)c2ccccc12 | 67 | - | - | - | - | -
CCOC(=O)N1CCC(c2nc3ccccc3[nH]2)CC1 | - | - | - | - | - | -
CN(Cc1ccccc1)Cc1nc2c(c(=O)n(C)c(=O)n2C)n1CCc1ccccc1 | . | . | . | . | . | -
FCCCOc1ccc(-c2nccc(-c3ccc(F)cc3)n2)cc1 | 53.5 | 80.9 | - | - | - | .
CCCOC(=O)c1ccc(NS(=O)(=O)c2cccs2)cc1 | - | 100.4 | - | - | - | -
Cc1ccc(S(=O)(=O)CC(=O)Nc2nc(-c3ccccc3)cs2)cc1 | 85 | 97 | - | - | - | -
O=C1c2ccccc2S(=O)(=O)N1Cc1nnc(-c2ccccc2Br)o1 | . | . | . | . | - | -
Cc1cccc(OCc2nc(-c3cccnc3)no2)c1 | . | . | . | . | - | .
CC1CCN(C(=O)CCCOc2cc(=O)n(C)c3ccccc23)CC1 | 50.3 | - | - | - | - | .
CN(Cc1cccs1)C(=O)COc1ccc(-c2nnco2)cc1 | 75 | - | - | - | - | -
COc1ccc(OC)c(N2C(=O)C(Cl)=C(N3CCOCC3)C2=O)c1 | 60 | - | - | - | - | -
COCCNC(=O)CN(C(=O)Cn1nnc2ccccc21)c1ccc(F)c(Cl)c1 | 56 | - | - | - | - | .
COc1ccccc1N1CCN(C(=O)CSc2ncccc2-c2nc3ccccc3[nH]2)CC1 | 74 | 58 | - | - | - | -
Cc1nc(C)c(/C(O)=C/c2nc3ccccc3oc2=O)s1 | . | . | . | . | - | .
Cn1nc(-c2ccc(OCC(N)=O)cc2)c2ccccc2c1=O | - | 60.9 | - | - | - | -
COc1cc(/C=N/NC(=S)N/N=C/c2cc(OC)c(OC)c(OC)c2)cc(OC)c1OC | . | . | . | . | - | .
CCN(C(=O)c1sc(N)c(C#N)c1C)C1CCCCC1 | 59 | - | - | - | - | -
CC(=O)c1cccc(N(CC(=O)Nc2ccc(F)cc2F)S(C)(=O)=O)c1 | 76 | - | - | - | - | -
COc1cc(OC)cc(-c2nnc(SCC(=O)Nc3cc(C)on3)o2)c1 | . | . | . | . | . | 64
SMILES | CYP2C19 inhib | CYP2C9 inhib | CYP2C19 act | CYP2C9 activ | MRP1 act | MRP resist rev
O=C(CSc1nnc2scc(-c3ccc(Cl)cc3)n12)NCc1ccco1 | 56 | - | - | - | - | -
Cc1onc(-c2ccccc2Cl)c1C(=O)NCCN1Cc2ccccc2C1=O | 75 | 59 | - | - | - | -
CCOC(=O)C1CCN(S(=O)(=O)c2ccc(OC)c(Cl)c2Cl)CC1 | - | - | - | - | - | -
COc1cccc(/C=N/NC(=O)C(C)n2nc(C)c([N+](=O)[O-])c2C)c1O (stereo not given) | . | . | . | . | 9.0 | .
CCOC(=O)c1oc2ccccc2c1CSc1nnnn1-c1ccc(C)cc1 | . | . | . | . | - | -
Clc1ccc(CSc2nnc(Cn3cnc4ccccc43)o2)cc1 | - | 67 | - | - | - | -
Cc1occc1C(=O)NCCCCc1ccccc1 | - | - | - | - | - | -
Cc1[nH][nH]c(=O)c1C(c1cc([N+](=O)[O-])ccc1O)c1c(C)[nH][nH]c1=O | . | . | . | . | - | .
COc1ccc(NC(=O)CSc2nc3ccccc3c(=O)n2-c2ccc3c(c2)OCO3)c(OC)c1 | - | - | - | - | - | -
O=C(COC(=O)C12CC3CC(CC(C3)C1)C2)Nc1ccccc1F | . | . | . | . | - | .
CCN1CCN(C(c2ccc(F)cc2)c2nnnn2Cc2cccs2)CC1 (stereo not given) | - | - | - | - | - | -
O=C(NCCCN1CCN(c2cccc(Cl)c2)CC1)c1cccc(N2CCCC2=O)c1 | . | . | . | . | - | -
O=C(NC1CCCCC1)C(c1ccc(F)cc1)N(Cc1ccc2c(c1)OCO2)C(=O)c1cnsn1 (stereo not given) | . | . | . | . | - | -
Cc1cc(NC(=O)c2ccc3c(c2)C(=O)N(C2CCCCC2)C3=O)no1 | - | - | - | - | - | -
CCn1cc(C(=O)Nc2ccc(C(=O)N3CCCC3)cc2)c(=O)c2ccc(C)nc21 | - | - | - | - | . | -
O=C(O)c1cc(S(=O)(=O)NCc2ccco2)c(Cl)cc1Cl | - | - | - | - | - | -
COc1ccc2cc(-c3cc(C(=O)OCC(=O)NC4CCS(=O)(=O)C4)c4ccccc4n3)ccc2c1 (stereo not given) | . | . | . | . | - | .
CC(=O)Nc1ccc(S(=O)(=O)n2nc(-c3ccc(C)cc3)nc2N)cc1 | 50 | - | - | - | - | -
O=C(c1cc2ccccc2oc1=O)N(Cc1ccco1)CC1CCCO1 (stereo not given) | - | 54.7 | - | - | - | -
Cc1nnc(SCC(=O)c2ccccc2)n1Cc1ccccc1 | . | . | . | . | - | .
Cc1cc(OCC(=O)Nc2ccncc2)ccc1Br | 100 | 99 | - | - | - | -
Fc1ccccc1CNCCC(Cc1ccccc1)c1ccc2c(c1)OCO2 (stereo not given) | . | . | . | . | - | .
CCOC(=O)N1CCC(N2C(=O)c3ccccc3C2Nc2cc(Cl)c(OC)cc2OC)CC1 (stereo not given) | - | 60 | - | - | - | -
Cc1ccccc1N1C(=O)c2ccccc2NC1c1ccncc1 (stereo not given) | . | . | . | . | - | -
CCOc1cccc(/C(O)=C2/C(=O)C(=O)N(Cc3cccnc3)C2c2ccco2)c1 (stereo not given) | - | 65 | - | - | - | -
SMILES | CYP2C19 inhib | CYP2C9 inhib | CYP2C19 act | CYP2C9 activ | MRP1 act | MRP resist rev
O=C1C(=O)N(Cc2cccnc2)C(c2ccccn2)/C1=C(/O)c1ccc(F)cc1 (stereo not given) | - | 71 | - | - | - | -
Cc1ccc(NC(=O)COC(=O)/C=C/c2cccs2)c(C)c1 | . | . | . | . | - | .
COc1ccccc1C(=O)Nc1ccc2c(c1)nc1n2CCSC1 | - | - | - | 2 | - | -
O=C(CSc1ccc2c(c1)OCCO2)NCCc1ccc(Cl)cc1Cl | . | . | . | . | - | .
CCCCNC(=O)/C=C/c1ccc(OC)c(Br)c1 | - | - | - | - | - | .
COc1ccc(NC(=O)C2CC(=O)OC23CCOC(C)(C)C3)cc1 (stereo not given) | 57.4 | - | - | - | - | -
CCOC(=O)c1[nH]c(C(=O)O)c(CCN(CC)CC)c1C | - | - | - | - | - | .
CCCCN(CCCC)C(=O)c1nsnc1-c1ccccc1O | - | - | - | - | - | -
N/C(=N\OC(=O)CCCOc1ccccc1)c1ccccc1 | . | . | . | . | - | .

Screening data from PubChem BioAssay.
